Reference: PubChem BioAssay AID1159580 (chemical genetic matrix, 2015)
Values joined by “and” are separate entries in the source; they are usually repeats but may differ in a detail not shown here. Identical values can stand only once. The campaign covered roughly 5,500 compounds. About 2,000 (36%) were called active. About 18% were inconclusive and are not listed. Some of the results follow. Values without a mark were called inactive. Cut-off read from the data, not from the text of the source: active = normalized growth mostly below about 0.91 (no sharp cut-off); inconclusive = no clear call, values can overlap the other calls; inactive = mostly above about 0.92.

Assay: chemical genetic growth profiling, strain panel (AID 1159580);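 note: tested at 20 µM; growth read once vehicle control cultures reached saturation at 30 °C; 1 = growth at the plate median or of vehicle wells; lower values mean less growth of the strain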
Conditions: S. cerevisiae deletion strains, growth OD

C#CC1(O)CCC2C3CCC4=CC(=O)CCC4(C)C3CCC21C (stereo unspecified)
normalized growth (locus YAL021C, strain ccr4, hits give low values): 0.973 | normalized growth (locus YAL026C, strain drs2, hits give low values): 0.982 | normalized growth (locus YAL030W, strain snc1, hits give low values): 0.995 | normalized growth (locus YBL061C, strain skt5, hits give low values): 0.96 | normalized growth (locus YBR009C, strain hhf1, hits give low values): 0.979 | normalized growth (locus YBR021W, strain FUR4, hits give low values): 0.985 | normalized growth (locus YBR023C, strain chs3, hits give low values): 0.981 | normalized growth (locus YBR171W, strain sec66, hits give low values): 0.981 | normalized growth (locus YBR229C, strain ROT2, hits give low values): 0.985 | normalized growth (locus YBR231C, strain swc5, hits give low values): 0.977 | normalized growth (locus YBR279W, strain paf1, hits give low values): 0.985 | normalized growth (locus YCL011C, strain gbp2, hits give low values): 0.994 | normalized growth (locus YCL016C, strain dcc1, hits give low values): 0.968 | normalized growth (locus YCL029C, strain bik1, hits give low values): 0.984 | normalized growth (locus YCL069W, strain vba3, hits give low values): 1 | normalized growth (locus YCR088W, strain abp1, hits give low values): 0.992 | normalized growth (locus YDL005C, strain med2, hits give low values): 0.976 | normalized growth (locus YDL035C, strain GPR1, hits give low values): 0.981 | normalized growth (locus YDL040C, strain nat1, hits give low values): 0.97 | normalized growth (locus YDL074C, strain BRE1, hits give low values): 1.01 | normalized growth (locus YDL101C, strain DUN1, hits give low values): 0.979 | normalized growth (locus YDL185W, strain tfp1, hits give low values): 0.981 | normalized growth (locus YDL192W, strain arf1, hits give low values): 0.98 | normalized growth (locus YDR001C, strain nth1, hits give low values): 0.977 | normalized growth (locus YDR069C, strain doa4, hits give low values): 0.933 | normalized growth (locus YDR101C, strain arx1, hits give low values): 1.02 | normalized growth (locus YDR137W, strain rgp1, hits give low values): 1.19 [resistant] (active) | normalized growth (locus YDR159W, strain sac3, hits give low values): 0.937 | normalized growth (locus YDR162C, strain NBP2, hits give low values): 0.971 | normalized growth (locus YDR195W, strain ref2): 0.975 | normalized growth (locus YDR297W, strain sur2, hits give low values): 0.98 | normalized growth (locus YDR318W, strain mcm21, hits give low values): 0.97 | normalized growth (locus YDR334W, strain swr1, hits give low values): 0.954 | normalized growth (locus YDR335W, strain msn5, hits give low values): 0.981 | normalized growth (locus YDR388W, hits give low values): 0.976 | normalized growth (locus YDR392W, strain spt3, hits give low values): 0.918 | normalized growth (locus YDR502C, strain sam2, hits give low values): 0.985 | normalized growth (locus YEL003W, strain gim4, hits give low values): 0.976 | normalized growth (locus YEL037C, strain rad23, hits give low values): 0.969 | normalized growth (locus YEL061C, strain CIN8 (second series), hits give low values): 0.965 | normalized growth (locus YEL061C, strain CIN8, hits give low values): 0.996 | normalized growth (locus YER015W, strain faa2, hits give low values): 0.992 | normalized growth (locus YER016W, strain bim1, hits give low values): 0.996 | normalized growth (locus YER110C, hits give low values): 0.968 | normalized growth (locus YER111C, strain swi4, hits give low values): 0.99 | normalized growth (locus YER155C, strain BEM2 (second series), hits give low values): 1.02 | normalized growth (locus YER155C, strain BEM2, hits give low values): 0.982 | normalized growth (locus YER167W, strain BCK2, hits give low values): 0.994 | normalized growth (locus YFR010W, strain ubp6, hits give low values): 0.995 | normalized growth (locus YGL078C, strain dbp3, hits give low values): 0.95 | normalized growth (locus YGL086W, strain mad1, hits give low values): 1.01 | normalized growth (locus YGL167C, strain pmr1, hits give low values): 0.976 | normalized growth (locus YGL173C, strain kem1, hits give low values): 0.986 | normalized growth (locus YGL227W, strain vid30, hits give low values): 0.983 | normalized growth (locus YGL240W, strain doc1, hits give low values): 0.987 | normalized growth (locus YGL248W, strain PDE1, hits give low values): 0.99 | normalized growth (locus YGL253W, strain hxk2, hits give low values): 0.978 | normalized growth (locus YGR135W, strain pre9, hits give low values): 0.947 | normalized growth (locus YGR252W, strain gcn5, hits give low values): 0.956 | normalized growth (locus YHR013C, strain ard1, hits give low values): 0.994 | normalized growth (locus YHR027C, strain rpn1, hits give low values): 0.948 | normalized growth (locus YHR030C, strain SLT2, hits give low values): 0.998 and 1 | normalized growth (locus YHR079C, strain IRE1 (second series), hits give low values): 0.983 | normalized growth (locus YHR079C, strain IRE1, hits give low values): 1 | normalized growth (locus YHR094C, strain hxt1, hits give low values): 0.968 | normalized growth (locus YHR129C, strain ARP1, hits give low values): 0.999 | normalized growth (locus YHR142W, strain chs7, hits give low values): 0.98 | normalized growth (locus YHR200W, strain rpn10, hits give low values): 0.986 | normalized growth (locus YIL066C, strain RNR3, hits give low values): 0.989 | normalized growth (locus YIL073C, strain SPO22, hits give low values): 0.933 | normalized growth (locus YIL125W, strain kgd1, hits give low values): 0.978 | normalized growth (locus YIR030C, strain dcg1, hits give low values): 0.984 | normalized growth (locus YJL092W, strain hpr5, hits give low values): 0.977 | normalized growth (locus YJL095W, strain BCK1 (second series), hits give low values): 0.981 | normalized growth (locus YJL095W, strain BCK1, hits give low values): 0.981 and 1.01 | normalized growth (locus YJL115W, strain asf1, hits give low values): 0.954 | normalized growth (locus YJL129C, strain trk1, hits give low values): 0.97 | normalized growth (locus YJL134W, strain LCB3, hits give low values): 0.983 | normalized growth (locus YJL154C, strain vps35, hits give low values): 0.972 | normalized growth (locus YJL164C, strain tpk1, hits give low values): 0.978 | normalized growth (locus YJL166W, strain qcr8, hits give low values): 0.983 | normalized growth (locus YJL168C, strain set2, hits give low values): 0.977 | normalized growth (locus YJL187C, strain SWE1 (second series), hits give low values): 1.01 | normalized growth (locus YJR043C, strain POL32, hits give low values): 1.03 | normalized growth (locus YJR066W, strain TOR1, hits give low values): 0.957 | normalized growth (locus YJR075W, strain HOC1, hits give low values): 1
